Screens from PubChem.
An excerpt weighted towards active compounds, which were near 3.8% of everything screened.
B2AR arrestin ag = qHTS assay of beta-arrestin-biased ligands of beta2-adrenergic receptor: NCGC Sytravon Library Screen; Beta-2 adrenergic receptor (Homo sapiens), P07550; HTLA Tango cells, beta-arrestin recruitment, luciferase luminescence, 18 h; Potency, µM (doses to about 46.1 µM), actives largely listed as activators; 44,000 tested, under 10 active; AID 1347077, 2019;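 further: potency means the concentration at half of the fitted maximal effect; 0% = DMSO and full agonism = EC100 isoproterenol or metaproterenol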
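Tango cells expressing recombinant beta2-AR and beta-arrestin were treated with compounds (up to 46 microM titration) in DMEM with 1% FBS for 18 hr at 37 degrees C. Beta-arrestin recruitment drove tTA-dependent luciferase, read by luminescence; curves were fitted and classed.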
NTMT1 inhibitor = Primary qHTS for Inhibitors of N-terminal methyltransferase 1 (NTMT1): MTaseGlo Assay. N-terminal Xaa-Pro-Lys N-methyltransferase 1 (Homo sapiens), Q9BV86. Potency, µM (top dose mostly 114 µM), inactives show at the top dose activity change, negative = inhibition, hits mostly inhibitors. actives 2.5% (n = 59,000). NTMT1 MTase-Glo SAH luminescence, purified enzyme;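 further: potency means the concentration at half of the fitted maximal effect; plate controls were DMSO vehicle for no effect and no enzyme for full effect; nearly all actives have a fitted effect of over 65% in size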
Target sequence (Q9BV86 whole entry, looked up): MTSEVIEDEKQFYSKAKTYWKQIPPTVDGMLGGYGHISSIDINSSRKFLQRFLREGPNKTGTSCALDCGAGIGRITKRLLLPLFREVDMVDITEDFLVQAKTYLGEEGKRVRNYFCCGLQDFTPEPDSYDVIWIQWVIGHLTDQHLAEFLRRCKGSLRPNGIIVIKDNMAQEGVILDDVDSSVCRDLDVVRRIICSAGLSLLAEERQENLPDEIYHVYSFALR
GALK inh = qHTS Assay for Inhibitors of Human Galactokinase (GALK): NCGC Sytravon Library Screen; AID 1347072, 2019; Potency, µM (titrated, usually from 57.5 µM), for the others: at the top dose activity, negative = inhibition, most hits filed as inhibitors; 44,000 tested, under 10 active; recombinant GALK, Kinase-Glo ATP luminescence, 1 h; P51570;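 further: plate controls were full GALK reaction for no effect and reaction lacking GALK for full effect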
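Reactions with and without enzyme served as controls. GALK at 5 nM phosphorylates 100 uM galactose using 35 uM ATP (HEPES pH 8.0, Mg2+) for 1 h at RT, with luminescence read 10 min after adding Kinase-Glo Plus.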
GPR32 ag = qHTS for Agonists of Human Resolvin D1 Receptor DRV1 | activation, % at 76.9 µM | Probable G-protein coupled receptor 32 (Homo sapiens), O75388 | AID 1346428, 2018 | CHO-K1 GPR32 beta-arrestin PathHunter luminescence, 90 min; zero percent set by DMSO-only wells | actives 2.5% (n = 48,000);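 active means activation of at least 60% and not above a set upper limit, about 1 call in 100 departs from these limits; inconclusive means activation of 40% to 60%, or above that upper limit; inactive means activation under 40%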; further: 0% is about no effect
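Engineered CHO-K1 line co-expressing GPR32-ProLink and EA-beta-arrestin. Compound treatment lasted 90 min at 37 °C. Luminescence was recorded after 1 h with substrate at ambient temperature, relative to DMSO basal wells.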
TSG101-PTAP inh = qHTS Validation Assay for Inhibitors of HIV-1 Budding by Blocking the Interaction of PTAP/TSG101: Sytravon Library Screen; 44,000 tested, under 10 active; Fluorescence polarization, FITC-PTAP peptide/Tsg101, 20 min; Potency, µM (top dose mostly 115 µM), hits mostly inhibitors; Tumor susceptibility gene 101 protein (Homo sapiens), Q99816; AID 1347069, 2019; further: potency means the concentration at half of the fitted maximal effect; 0% is about no effect
Target sequence (Q99816 whole entry, looked up): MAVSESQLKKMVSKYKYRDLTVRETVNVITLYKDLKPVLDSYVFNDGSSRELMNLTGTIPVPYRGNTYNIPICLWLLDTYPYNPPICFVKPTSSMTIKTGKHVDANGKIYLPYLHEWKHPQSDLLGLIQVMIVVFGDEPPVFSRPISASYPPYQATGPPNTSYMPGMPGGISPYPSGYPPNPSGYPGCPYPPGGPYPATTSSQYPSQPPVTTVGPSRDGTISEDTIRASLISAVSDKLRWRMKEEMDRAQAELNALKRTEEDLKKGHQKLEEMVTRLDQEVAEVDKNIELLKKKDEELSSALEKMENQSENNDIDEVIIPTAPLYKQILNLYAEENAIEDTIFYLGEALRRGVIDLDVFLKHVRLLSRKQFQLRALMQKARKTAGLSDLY
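Read-out is FITC fluorescence polarization. Compounds were added to Tsg101 binding domain (10 uM final), then FITC-PTAP peptide (50 nM final), 20 min at r.t. Total S+P intensity flags fluorescent compounds.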
OvCa metastasis = Primary qHTS assay for Inhibitors of ovarian cancer metastasis using an organotypic tumor microenvironment (TME) model. SKOV3ip1-GFP adhesion/invasion on 3D omental model, fluorescence. Potency, µM (doses to about 45.8 µM), for the others: at the top dose activity change, negative = inhibition, usual class: inhibitors. actives 0.1% (n = 46,000). AID 1963576, 2024;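 further: potency means the concentration at half of the fitted maximal effect; plate controls were DMSO wells for no effect and tomatine positive control wells for full effect; nearly all actives have a fitted effect of over 65% in size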
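qHTS, 4-pt dose (0.36-46 umol/L); SKOV3ip1-GFP, 1,200 cells/well, no FBS; primary omental fibroblast/mesothelial co-culture 48 h pre-grown; 2 h RT + 16 h 37 C; PBS wash, 4% PFA; GFP count 488/509 nm.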
The depositor's hits bear a star; i = inactive; ? = inconclusive; · = no result given; ! = not confirmed by another sample; [ ] = remark or other dose. Unless noted, the call rests on the fitted dose curve; in most records, active means well fitted curve in the direction sought with a large enough effect; inconclusive means small, poorly fitted or top-dose-only effect, or another doubt; inactive means no such curve, though single readings can be large; an effect the other way counts as inactive or inconclusive.

SMILES	B2AR arrestin ag	NTMT1 inhibitor	GALK inh	GPR32 ag	TSG101-PTAP inh	OvCa metastasis
COc1ccc(-c2nc3c4ccccc4n(CC(=O)N4CCN(c5ccc(F)cc5)CC4)c(=O)n3n2)cc1	i	89µM*	7%	10	i	-13%
CCc1ccc(NC(=O)CN2C(=O)c3cccc4cccc2c34)cc1	i	·	?	120*	i	1%
COc1ccccc1OCCSc1nc(-c2ccc(C(C)(C)C)cc2)nc2cc(=O)[nH]n12	i	·	0%	65*	i	-7%
COc1cc2nc(N3CCCCC3)nc(NC3CCN(Cc4ccccc4)CC3)c2cc1OC	·	45µM*	·	·	·	·
COc1ccc(C(=O)NCCc2csc(-c3ccc(Cl)cc3)n2)cc1	i	-2%	-2%	87*	i	i
COc1cc2nc(Nc3ccc(C)c(C)c3)nc(N)c2cc1OC	i	?	-6%	83*	i	?
COc1cc2c(=O)n(CCc3ccccc3)c(=O)n(CC(=O)Nc3ccccc3)c2cc1OC	i	79µM*	2%	3	i	?
O=C(O)c1ccc2cc(-c3ccc(O)c(C45CC6CC(CC(C6)C4)C5)c3)ccc2c1	·	50µM*!	·	·	·	5%
CCCNCC(O)COc1ccccc1C(=O)CCc1ccccc1 (stereo unspecified)	·	-6%	·	87*!	·	-8%
CC[C@H](c1ccc(O)cc1)[C@@H](CC)c1ccc(O)cc1	·	11µM*	·	9	·	·
COc1cc2c(NC3CCN(C)CC3)nc(N3CCCN(C)CC3)nc2cc1OCCCN(C)C	·	-18%	·	·	·	·
CCC(CC)C(=O)Nc1cccc(-c2cn3cccnc3n2)c1	i	-1%	0%	28	i	2%
CCC(CC)C(=O)Nc1nnc(SCc2cc(=O)c3ccccc3[nH]2)s1	i	?	0%	99*	i	i
COc1ccc(CCNC(=O)CS(=O)Cc2nc(-c3ccc(C)cc3)oc2C)c(OC)c1 (stereo unspecified)	i	?	0%	-10	i	-7%
C=C1c2cccc(O)c2C(O)=C2C(=O)[C@]3(O)C(O)=C(C(N)=O)C(=O)[C@@H](N(C)C)[C@@H]3[C@@H](O)[C@H]12	·	25µM*	·	-1	·	·
COc1ccc(OCc2nc(-c3ccc(-n4cccc4)cc3)no2)cc1	i	-13%	3%	117*	i	-9%
COc1ccccc1Nc1c2c(nc3ccc(NC(=O)c4cccc(OC)c4OC)cc13)CCCC2	i	2%	5%	-7	i	?
CCOC(=O)N1CCN(c2ncc3c(n2)CC(c2ccc(Cl)cc2)CC3=O)CC1 (stereo unspecified)	i	-2%	9%	11	i	i
O=C(O)C1=CC(c2ccc(Br)cc2)n2ncnc2N1 (stereo unspecified)	i	9%	2%	-7	i	-18%
Cc1ccc(NC(=O)C2CCN(c3nnc(-n4cccc4)s3)CC2)cc1Cl	i	-15%	0%	9	i	i
COC(=O)c1cc2sc(Cl)cc2n1Cc1c(C)cc(C)cc1C	i	4%	4%	-6	i	9%
CCOC(=O)c1c(NC(=O)/C=C/c2ccc(Cl)cc2)sc2c1CCC(C)C2 (stereo unspecified)	i	?	0%	79*	i	i
CC(=O)N[C@@H](CC(C)C)C(=O)O	·	16%[57.5 µM]	·	1	·	·
Cc1ccc(-n2nc(C)c(C(=O)NCCCN3CCN(c4cccc(Cl)c4)CC3)c2-n2cccc2)cc1	i	·	-5%	-10	i	-20%
N#Cc1c(-n2ncnc2-c2cccc(Br)c2)sc2c1CCCCC2	i	?	-2%	13	i	i
SMILES	B2AR arrestin ag	NTMT1 inhibitor	GALK inh	GPR32 ag	TSG101-PTAP inh	OvCa metastasis
O=C(Nc1cc(Cl)ccc1Cl)c1cc(S(=O)(=O)N2CCc3ccccc3C2)ccc1F	i	-4%	-6%	-21	i	1%
CCOc1ccc(CN2C(=O)c3ccccc3C2C(=O)NCCc2ccc(OC)c(OC)c2)cc1 (stereo unspecified)	i	10%	1%	-6	i	12%
Cc1ccc(NC(=O)Cn2c(=O)oc3cc(S(=O)(=O)N4CCCCC4)ccc32)c(Cl)c1	i	-2%	4%	111*	i	-7%
CCOc1ccc(-c2nnc(SCC(=O)Nc3cccc(Cl)c3C)o2)cc1	i	-5%	?	-19	i	-8%
Cc1[nH]c2ccccc2c1C1(O)C(=O)N(Cc2ccccc2Cl)c2ccccc21 (stereo unspecified)	i	0%	7%	105*	i	?
COc1ccc(Br)cc1CC1C(=O)Nc2ccccc21 (stereo unspecified)	i	25µM*	6%	22	i	-20%
Cc1ccc(NC(=O)CC(C)S(=O)(=O)c2ccc3c(c2)NC(=O)CO3)c(C)c1 (stereo unspecified)	i	3%	6%	74*	i	3%
Cc1ccc(-n2ccnc(NCCc3ccc(S(N)(=O)=O)cc3)c2=O)c(C)c1	i	1%	2%	81*	i	i
CC(=O)Nc1c(C(=O)Nc2cccc(C)c2)nnn1-c1ccc(C)cc1	i	3%	7%	119*	i	i
Cc1ccccc1-c1noc(-c2ccc(N3CCCCC3)c([N+](=O)[O-])c2)n1	i	-3%	1%	-6	i	-1%
CC[N+](CC)(CC)CCOc1ccc(/C=C/c2ccccc2)cc1	·	28µM*	·	26	·	·
